In PubChem BioAssay AID624296 (National Center for Advancing Translational Sciences (NCATS), 2012):
“And” between values parts separate entries of the source, which are not always exact repeats. Equal entries are not always repeated. Screen size: about 350,000 compounds; about 9,900 (2.8%) were called active. Entries that show only a call come without a potency. Inconclusive results (about 15%) are left out. Calls come from the whole dose curve; as a rule, active = well fitted activation curve with a large enough effect; inconclusive = small, poorly fitted or top-dose-only effect; inactive = no such curve, though single readings can be large or run the other way. Many of the other results were omitted from the sample, so actives are more common in it than they were.

assay: A quantitative high throughput screen for small molecules that induce DNA re-replication in MCF 10a normal breast cells.; note: nearly all actives have a fitted effect of over 50% in size; settings: MCF 10A DNA re-replication, Hoechst nuclear intensity, 48 h; series mostly up to 46.1 µM
Potency is the fitted concentration of half-maximal effect.

| SMILES | Potency |
| --- | --- |
| CC1CN(C(=O)c2ccc([N+](=O)[O-])s2)CC(C)O1 (stereo not given) | inactive |
| O=C(CSc1nnc(-c2ccncc2)o1)Nc1cccc(Cl)c1 | inactive |
| CC(=O)NC1=NN(C(C)=O)C(C)(c2ccc(Cl)s2)S1 (stereo not given) | 8.2 µM (active) |
| O=C(c1[nH]ncc1-c1ccc(Cl)cc1)C1CO1 (stereo not given) | 3.66 µM (active) |
| COc1ccc(C(CNC(=O)c2cccc(S(=O)(=O)Nc3ccc(Br)cc3)c2)N(C)C)cc1 (stereo not given) | inactive |
| O=C(NCCCN1CCOCC1)c1cn(-c2ccccc2)nc1-c1ccc(F)cc1 | inactive |
| Cc1ccc(S(=O)(=O)N2C3C=CC(C3)C2C(=O)O)cc1 (stereo not given) | inactive |
| O=C(Cc1csc(Nc2nc(=S)[nH]c3ccccc23)n1)NCCCN1CCN(c2cccc(Cl)c2)CC1 | 14.6 µM (active) |
| COc1ccc(/C(C)=N/NC(=O)CCC(=O)Nc2ccc(Cl)cc2Cl)c(OC)c1 | inactive |
| CC1O[C@H](OC2C(COC3OC(CO)C(O)[C@H](O)C3O)OC(OC3CC[C@]4(C)C(CC[C@@]5(C)[C@@H]4C=C[C@]46OC[C@@]7(CCC(C)(C)C[C@H]74)C(O)C[C@@]56C)C3(C)C)C(O)C2O)C(O)C(O)C1O (stereo not given in full) | inactive |
| CC(C)(C)OC(=O)C[C@@H]1C/C=C\C[C@@H](CC(=O)N[C@H](CO)Cc2ccccc2)C(=O)NCCOC1=O | inactive |
| OC(c1nc2ccc(F)cc2[nH]1)C(O)c1nc2ccc(F)cc2[nH]1 (stereo not given) | inactive |
| CCN1C[C@@H]2[C@@H]3C(=O)N(C)C(=O)[C@@H]3[C@](C)(C1=O)N2C(=O)c1ccccc1 | inactive |
| CCOC(=O)C1CCN(c2ncnc3c2oc2ccc(Br)cc23)CC1 | 20.6 µM (active) |
| Cc1ccc(C(=O)NCCNC(=O)c2cnccn2)cc1 | inactive |
| Cn1c(SCC(=O)Nc2ccc(N3CCOCC3)cc2)nnc1C(F)(F)F | inactive |
| Cc1cccc(NC(=O)c2sc3nc4c(c(-c5ccco5)c3c2N)CCC4)c1 | 13 µM (active) |
| Cc1cc(C)nc(SCC(=O)c2ccc(Cl)cc2)n1 | inactive |
| COC(=O)c1c(NC(=O)c2cccs2)sc2c1CCCC2 | inactive |
| O=C(Nc1nnc(-c2ccccc2)o1)c1cccc(S(=O)(=O)N2CCOCC2)c1 | inactive |
| O=C(COc1ccccc1F)Nc1nc(-c2ccccn2)cs1 | inactive |
| Cc1noc(C)c1S(=O)(=O)N(C)C[C@H]1Oc2ccc(NC(=O)C3CCCCC3)cc2C(=O)N([C@H](C)CO)C[C@@H]1C | inactive |
| CCCCCOc1ccc(CSC2=NCCN2)cc1[N+](=O)[O-] | 20.6 µM (active) |
| COc1cc(-c2c(-c3ccc4c(c3)OCO4)noc2C)ccc1F | 20.6 µM (active) |
| COc1cc2c(cc1OC)C(Cc1cc(OC)c(OC)cc1[N+](=O)[O-])=NCC2 | inactive |

| SMILES | Potency |
| --- | --- |
| Cc1ccc(C(=O)CN2C(=O)NC3(CCOc4ccccc43)C2=O)s1 (stereo not given) | inactive |
| O=C(CN1CCN(C2CCS(=O)(=O)C2)CC1)N1N=C(c2ccc(Cl)cc2)CC1c1ccco1 (stereo not given) | inactive |
| O=C1NN(c2ccccc2)C(=O)/C1=C/c1ccc(-c2cccc(C(=O)O)c2)o1 | inactive |
| CC(CC(=O)Nc1ccccc1)n1ccnc1 (stereo not given) | 0.92 µM (active) |
| CCC(=O)Nc1sc(C(=O)N2CCCCC2)c(C)c1C#N | inactive |
| CC(CNC(=O)Cn1cnc2c(OCc3ccccc3)ncnc21)c1ccccc1 (stereo not given) | inactive |
| O=C(Nc1ccc2oc(-c3ccc4ccccc4c3)nc2c1)c1cccs1 | 5.17 µM (active) |
| CC(=O)c1ccc(Oc2cc(C)nc(-n3nc(C)cc3C)n2)cc1 | 4.11 µM (active) |
| CC(C)(C)OC(=O)C1=C(CO)CS[C@@H]2[C@H](NC(=O)Cc3ccccc3)C(=O)N12 | inactive |
| COc1ccc(CNc2c(CO)cnc3c2cnn3C)cc1 | 14.6 µM (active) |
| O=C(O[C@H]1[C@H](Cc2ccccc2)NS(=O)(=O)[C@H]2C[C@@H]3C=C[C@]12O3)c1ccc([N+](=O)[O-])cc1 | inactive |
| O=C(COC(=O)c1cccnc1Cl)Nc1ccc(S(=O)(=O)N2CCOCC2)cc1 | inactive |
| NCCN1CCN2C(=O)CN(C(=O)c3ccccc3)CC12 (stereo not given) | inactive |
| O=C(/C=C/c1ccccc1)N/C(=C/c1ccccc1)C(=O)Nc1ccccc1O | inactive |
| Cc1ccc(S(=O)(=O)NCCNC(C)c2ccc(Br)cc2)cc1 (stereo not given) | inactive |
| Cn1c(=O)c2c(nc(Br)n2CCSc2nc3ccccc3o2)n(C)c1=O | inactive |
| Cc1ccc(S(=O)(=O)NCC(=O)NNC(=O)c2ccc(Br)cc2)cc1C | inactive |
| O=C(O)CC1=C(Nc2ccccc2)C(=O)N(c2ccccc2)C1c1ccc(Cl)cc1 (stereo not given) | inactive |
| CN(c1ccccc1)S(=O)(=O)c1cc(C(=O)OCC(=O)N2CCN(C(=O)c3ccco3)CC2)ccc1Cl | inactive |
| Cc1ccc(NC(=O)CCNC(=O)c2ccc([N+](=O)[O-])cc2)cc1S(=O)(=O)N1CCOCC1 | inactive |
| COc1cccc(/C=N/Nc2cc(C)nc(-c3ccccc3O)n2)c1O | inactive |
| O=C(c1ccc(S(=O)(=O)NCc2ccco2)cc1)N1CCN(c2ccccc2)CC1 | inactive |
| CCCn1c(N)c(C(=O)CSc2nnc3n2CCCCC3)c(=O)[nH]c1=O | inactive |
| COc1ccc2nc(Nc3nc(-c4cc5ccccc5oc4=O)cs3)sc2c1 | 5.8 µM (active) |
| CC(=O)c1c(C)[nH]c(C(=O)OCC(=O)Nc2c(C)cccc2C)c1C | inactive |

| SMILES | Potency |
| --- | --- |
| CC(C)(C)OC(=O)C[C@@H]1C/C=C\C[C@@H](CC(=O)N[C@@H](CO)Cc2ccccc2)C(=O)N2CCC[C@H]2COC1=O | inactive |
| Cc1ccc(N2C(=O)N3[C@@H]4c5ccccc5OC[C@@H]4[C@@H](c4ccccc4)[C@@]3(C)C2=O)cc1 | inactive |
| N#Cc1c(C(F)(F)F)cc(-c2ccc(Cl)cc2)nc1SCC(=O)O | inactive |
| CCC(=O)N1CCc2cc(S(=O)(=O)NC(C(=O)N3CCc4ccccc4C3)C(C)C)ccc21 (stereo not given) | inactive |
| COc1ccc(/C=C/C(=O)Nc2cccnc2)cc1OC | inactive |
| CCN(CC)c1ccc(/C=N/NC(=O)CNC(=O)c2cccnc2)cc1 | inactive |
| COC(=O)[C@]1(C)N[C@H](CN(C)C(=O)c2ccc(C(C)(C)C)cc2)[C@@H]2C(=O)N(C)C(=O)[C@@H]21 | inactive |
| CC1(C)C(=O)CCC2(C)C1=CCC1C2C(=O)CC2(C)C1CCC2(O)C(=O)CO (stereo not given) | inactive |
| COc1ccc(N2CCN(C(C)=C3C(=O)c4ccccc4C3=O)CC2)cc1 | inactive |
| Cc1cc(C)nc(N/N=C/c2ccncc2)n1 | inactive |
| Cn1cc(C2OC(=O)c3ccccc32)c2ccccc21 (stereo not given) | inactive |
| COc1ccc(CNC(=O)COC(=O)c2c(C)nn(-c3ccccc3)c2C)cc1OC | inactive |
| CCn1c(/C=C/c2ccc([N+](=O)[O-])o2)nc2ccccc2c1=O | 20.6 µM (active) |
| COc1ccc(Nc2ccc([N+](=O)[O-])cn2)cn1 | inactive |
| Cc1ccc(C(C)C)cc1OCC(=O)Nc1ccccc1N1CCCC1 | 20.6 µM (active) |
| COc1ccc(Cl)cc1NC(=O)CN(C)CC(=O)Nc1ccc2c(c1)OCO2 | inactive |
| N#Cc1ccccc1NC(=O)COc1c(Br)cc(Br)c2cccnc12 | 25.9 µM (active) |
| COc1ccc2[nH]c3c(c2c1)CCN1C(=O)C(CC(=O)NCCc2ccccn2)C[C@H](C(=O)N2CCOCC2)[C@@]31C (stereo not given in full) | inactive |
| S=c1[nH]nc(-c2ccncc2)n1/N=C/c1ccccc1Cl | inactive |
| O=C(CSc1nc2[nH]c(=O)[nH]c(=O)c2s1)Nc1cccc(F)c1 | inactive |
| CCC1(C)NC(=O)N(CC(=O)N2CCN(c3cccc(Cl)c3)CC2)C1=O (stereo not given) | inactive |
| CCOc1cc(-c2cc(-c3ccc(OC)cc3)nc(N)c2C#N)ccc1O | inactive |
| COc1ccc(S(=O)(=O)N2CCOCC2)cc1NC(=O)CC1CC2CCC1C2 (stereo not given) | inactive |
| COC(=O)Nc1nc2ccc(Sc3ccccc3)cc2[nH]1 | 904 nM (active) and 1.16 µM (active) |
| OC(c1nc2ccccc2[nH]1)C(O)C(O)C(O)c1nc2ccccc2[nH]1 (stereo not given) | inactive |

| SMILES | Potency |
| --- | --- |
| Cc1ccc(C)c(OCC(=O)NNC(=O)C2CCC2)c1 | inactive |
| CN1CCOC1c1ccc(C2OCCN2C)cc1 (stereo not given) | inactive |
| O=C(N=C1SC2CS(=O)(=O)CC2N1c1ccccc1)c1ccccc1 (stereo not given) | inactive |
| Cc1nnc(N/N=C/c2cccs2)[nH]c1=O | inactive |
| O=C(CCc1nc(-c2ccccc2)no1)Nc1cccc(C(=O)NC2CC2)c1 | inactive |
| COc1ccc(CCc2nc(-c3cccs3)no2)cc1 | inactive |
| COc1ccc(/C=C2\N=C3CCCN3C2=O)cc1 | inactive |
| CC/C(=C\c1ccc(Cl)cc1)c1ccncc1 | inactive |
| O=C(Nc1ccc2ccccc2c1)Nc1ccc2snnc2c1 | 5.8 µM (active) |
| CCOC(=O)C(=CNc1cccc(C)n1)C(=O)OCC | inactive |
| Cc1c(C(C)CCCO)oc(=O)c2c1Oc1c(C)c(C(C)C[C@@H](C)O)oc(=O)c1C2 (stereo not given in full) | inactive |
| COc1ccccc1Cn1c(=S)[nH]c2cc(C(=O)N3CCN(C)CC3)ccc2c1=O | inactive |
| COc1ccc(S(=O)(=O)Nc2cccc3c2O[C@H](CN(C)S(=O)(=O)c2ccc(OC)cc2)[C@@H](C)CN([C@H](C)CO)C3=O)cc1 | inactive |
| Cc1oc2c(c1C(=O)N1CCOCC1)C(=O)c1ccccc1C2=O | 16.4 µM (active) |
| O=C(NC1CCCCC1)c1cc([N+](=O)[O-])ccc1N1CCOCC1 | inactive |
| C=CCNc1nc(N)c(C(=C(C#N)C#N)c2ccccc2)s1 | 16.4 µM (active) |
| COC(=O)[C@@]1(C)[C@H]2C(=O)N(Cc3ccccc3)C(=O)[C@H]2[C@H]2CN=C(SCC3CC3)N21 | inactive |
| CC(/C=N/NC(=O)c1cc(-c2ccc3ccccc3c2)n[nH]1)=C\c1ccco1 | 7.31 µM (active) |
| Cc1cccc(NC(=O)CN2C(=O)c3ccccc3C2=O)c1C | inactive |
| COc1cccc(NC(=O)CN(C)C(=O)/C=C/c2cn(-c3ccccc3)nc2-c2cccs2)c1 | inactive |
| Cc1cc(NC(=O)COc2ccccc2C#N)no1 | inactive |
| O=S(=O)(Cc1ccc(Cl)cc1Cl)c1ccc(Cl)cc1 | 0.651 µM (active) |
| CSc1ccc(S(=O)(=O)NCC(=O)OCC(=O)NC2(C#N)CCCCC2)cc1[N+](=O)[O-] | inactive |
| CS(=O)(=O)c1ccc(Cl)c(NC(=O)Nc2ccccc2)c1 | inactive |
| O=C(CCN1CCc2ccccc2C(O)(c2ccccc2)C1)c1ccc2c(c1)OCCO2 (stereo not given) | 6.51 µM (active) |
